Only a selection was taken, and hits are over-represented in it overall.
nsP2pro inh – Primary qHTS for inhibitors of NSP2Pro chikungunya virus (CHIKV); AID 1964107, 2024; Potency, µM (titrated, usually from 24.9 µM), without a hit: at the highest dose activity change, negative = inhibition, actives largely listed as inhibitors; FRET peptide cleavage, nsP2pro, fluorescence 1 h; hit rate 1.1% among 31,000; Polyprotein P1234 (Chikungunya virus (strain S27-African prototype)), Q8JUX6; also: nearly all actives have a fitted effect of over 60% in size
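Recombinant nsP2pro (150 nM) was preincubated with compound 15 min at room temperature in 10 mM Tris-HCl pH 8.0, 0.01% Tween 20. Peptide 2 FRET substrate (2.5 uM) was then added and fluorescence read after 1 h. Seven-point series, up to 25 uM.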
CHIKV nsP2 cell – Secondary cell base assay for inhibitors of NSP2Pro Chikungunya virus (CHIKV) | cell-based CHIKV nsP2 protease reporter assay | shares compounds with nsP2pro inh | Potency, µM (doses to about 51.1 µM), for inactives: top-dose activity change, negative = inhibition, most hits filed as inhibitors | hit rate 10% among 450; also: nearly all actives have a fitted effect of over 70% in size
CHIKV NSP2 FL – Selectivity profile for inhibitors of NSP2Pro chikungunya virus (CHIKV): Full length NSP2 enzyme counterscreen (CHIKV-NSP2); shares compounds with nsP2pro inh; hit rate 39% among 410; Potency, µM (doses to about 50.7 µM), for the others: at the highest dose activity change, negative = inhibition, hits mostly inhibitors; AID 1964101, 2024; Full-length CHIKV NSP2 protease enzymatic counterscreen; also: nearly all actives have a fitted effect of over 65% in size
Furin counter – Selectivity profile for inhibitors of NSP2Pro chikungunya virus (CHIKV): Human furin counterscreen | Potency, µM (doses to about 50.6 µM), for the others: at the top dose activity change, negative = inhibition, actives largely listed as inhibitors | AID 1964102, 2024 | hit rate 6% among 410 | shares compounds with nsP2pro inh | Recombinant human furin enzymatic counterscreen, fluorogenic substrate
NS23 peptide cs – Selectivity profile for inhibitors of NSP2Pro chikungunya virus (CHIKV): Endogenous NS2/3 peptide Counterscreen | shares compounds with nsP2pro inh | Purified CHIKV nsP2 protease, endogenous NS2/3 peptide cleavage | Potency, µM (highest dose often 51 µM), for inactives: top-dose activity change, negative = inhibition, usual class: inhibitors | hit rate 34% among 410 | AID 1964103, 2024; also: nearly all actives have a fitted effect of over 55% in size
Papain counter – Selectivity profile for inhibitors of NSP2Pro chikungunya virus (CHIKV): Papain Counterscreen; shares compounds with nsP2pro inh; purified papain protease activity, enzymatic inhibition; Potency, µM (doses to about 51 µM), for the others: at the highest dose activity change, negative = inhibition, usual class: inhibitors; hit rate 5% among 410; AID 1964104, 2024
nsP2pro confirm – Confirmatory qHTS for inhibitors of NSP2Pro chikungunya virus (CHIKV); shares compounds with nsP2pro inh; CHIKV nsP2 protease enzymatic activity, qHTS; Potency, µM (titrated, usually from 25.5 µM), for inactives: at the highest dose activity change, negative = inhibition, most hits filed as inhibitors; hit rate 43% among 410; AID 1964105, 2024; also: nearly all actives have a fitted effect of over 75% in size
HCV NS3 4A cs – Selectivity profile for inhibitors of NSP2Pro chikungunya virus (CHIKV): NS34A-HCV Counterscreen | shares compounds with nsP2pro inh | HCV NS3/4A protease biochemical counterscreen | Potency, µM (series often up to 50.9 µM), hits mostly inhibitors | hit rate 20% among 410; also: nearly all actives have a fitted effect of over 55% in size
Starred values were filed as active, the others as inactive; i = inactive; ? = inconclusive; ! = not confirmed by another sample; [ ] = remark or other dose. Calls follow the shape of the full dose curve. % is scaled to controls: 0 for no effect and ±100 for the full control effect; potency is read from the fitted curve at half-maximal effect.

SMILES	nsP2pro inh	others
COC(=O)c1ccc(N2CCN(S(=O)(=O)c3ccc4c(c3)CC(=O)N4)CC2)cc1	i
[O-][n+]1ccccc1SSc1cccc[n+]1[O-]	2.71µM*	CHIKV nsP2 cell=?;CHIKV NSP2 FL=8.19µM*;Furin counter=-12.1%;NS23 peptide cs=9.19µM*;Papain counter=1.7%;nsP2pro confirm=1.59µM*;HCV NS3 4A cs=i
OC[C@H]1O[C@@H](OCCc2ccc(O)cc2)[C@H](O)[C@@H](O)[C@@H]1O	37.3%
CC(C)C[C@@H](NC(=O)[C@@H](Cc1ccccc1)NC(=O)[C@H](N)Cc1ccccc1)C(=O)N[C@H](CCCCN)C(=O)N1CCC(N)(C(=O)O)CC1	9.7%
N[C@H](Cc1ccccc1)C(=O)Nc1ccc(Cl)cc1C(=O)c1ccc[nH]1	i
O=C1C(=Cc2cccnc2)C(=O)c2ccccc21	?	CHIKV nsP2 cell=-11.2%;CHIKV NSP2 FL=?;Furin counter=-9.9%;NS23 peptide cs=18.3µM*;Papain counter=-7.2%;nsP2pro confirm=5.04µM*;HCV NS3 4A cs=?
CCOC(=O)c1[nH]c2c(c1C)CCC(c1ccco1)C2 (stereo unspecified)	-1.6%
Cc1cc(C)cc(N2CCN(C(=S)Nc3cc(C)cc(C)n3)CC2)c1	-2.4%
CCS(=O)(=O)c1ncc(Cl)c(C(=O)N(Cc2ccccc2)Cc2ccco2)n1	10.7µM*	CHIKV nsP2 cell=3.26µM*;CHIKV NSP2 FL=16.3µM*;Furin counter=-2.6%;NS23 peptide cs=5.17µM*;Papain counter=-5.5%;nsP2pro confirm=4.49µM*;HCV NS3 4A cs=i
CN(C1CCCc2ccccc21)S(=O)(=O)c1cccc(C(F)(F)F)c1 (stereo unspecified)	2.3%
C[C@@H]1[C@H](c2ccccc2)C[C@H](NC(=O)c2cnc3c(c2)C[C@@]2(C3)C(=O)Nc3ncccc32)C(=O)N1CC(F)(F)F	-8.4%
C#CCOc1cc(C2=Nn3c(nnc3-c3cccc(OCC(C)=O)c3)SC2)ccc1OC	i
CCC1(N2CCN(C(=O)c3ccccc3C(F)(F)F)CC2)CCN(C(=O)C(C)C)C1 (stereo unspecified)	-2.4%
N#Cc1c(-c2ccccc2C(F)(F)F)nc2ccccc2c1NCc1ccc(-c2ccnc(C(F)(F)F)c2)cc1	-11.9%
COc1cc(O)c(C(CC(=O)N2CCCC(C)(C)C2)c2ccc3c(c2)OCO3)c(OC)c1 (stereo unspecified)	i
Cc1cc2ncc(C(=O)NCc3ccccc3Cl)cn2n1	-1.4%[39.2 µM]
C=C[C@]1(C)C[C@H](O)[C@H]2C(=C)C(=O)O[C@@H]2[C@H]1C(=C)CO	?	CHIKV nsP2 cell=?;CHIKV NSP2 FL=?;Furin counter=-3.7%;NS23 peptide cs=-23.1%;Papain counter=-9.9%;nsP2pro confirm=?;HCV NS3 4A cs=i
Cc1nn2c(c1-c1ccccc1OCc1ccccc1)N(C(=O)Cc1ccccc1)CCC2	i
CC(O)(C#Cc1ccc2c(c1)N(c1nc(N)ncc1Cl)CC2)c1nccs1 (stereo unspecified)	5.01µM*!	CHIKV nsP2 cell=2.06µM*;CHIKV NSP2 FL=7.3µM*;Furin counter=?;NS23 peptide cs=14.6µM*;Papain counter=-21.8%;nsP2pro confirm=2.25µM*;HCV NS3 4A cs=?
CCCSc1oc(-c2cccs2)nc1S(=O)(=O)c1ccc(C)cc1	-23.3%
CC(=O)Nc1ccc(NC(=O)c2nc(S(=O)(=O)Cc3ccc(F)cc3)ncc2Cl)cc1	?	CHIKV nsP2 cell=2.31µM*;CHIKV NSP2 FL=?;Furin counter=1.6%;NS23 peptide cs=4.61µM*;Papain counter=-7.0%;nsP2pro confirm=5.04µM*;HCV NS3 4A cs=i
CC(C)(C#Cc1ccc(-c2ccc(Cl)c3c(NS(C)(=O)=O)nn(CC(F)(F)F)c23)c([C@H](Cc2cc(F)cc(F)c2)NC(=O)Cn2nc(C(F)(F)F)c3c2C(F)(F)[C@@H]2C[C@H]32)n1)S(C)(=O)=O	-14.2%
CC(=O)OCC1=C(C(=O)O)N2C(=O)[C@@H](NC(=O)Cc3cccs3)[C@H]2SC1	0.1%
C[C@H](CCC(=O)NCC(=O)O)[C@H]1CC[C@H]2[C@@H]3[C@@H](O)C[C@@H]4C[C@H](O)CC[C@]4(C)[C@H]3CC[C@]12C	-18.9%
C1Cc2[nH]nc(-c3nn[nH]n3)c2C1	8.81µM*	CHIKV nsP2 cell=-7.0%;CHIKV NSP2 FL=9.19µM*;Furin counter=?;NS23 peptide cs=?;Papain counter=-29.1%;nsP2pro confirm=6.34µM*;HCV NS3 4A cs=i
SMILES	nsP2pro inh	others
COc1cc(OC)cc(N2CCN(C(=S)Nc3cc(C)cc(C)n3)CC2)c1	i
COc1ccc2nc(-c3ccc(OC)c(OC)c3)sc2c1	i
Oc1cccc2cc(N3CCNCC3)cnc12	i
CC(=O)Nc1ccc(NC(=O)CCC(=O)c2ccc(C)cc2)cc1	-6.6%
CCN(C(=O)CO)[C@H]1CN(C(=Nc2cccc(OC(F)F)c2)NC#N)N=C1c1ccc(Cl)c(Cl)c1	-3.4%
O=C(O)[C@@H]1C(=CCO)O[C@@H]2CC(=O)N12	13.0%[10 µM]
C/C(=C(\CCOC(=O)c1ccccc1)SS/C(CCOC(=O)c1ccccc1)=C(/C)N(C=O)Cc1cnc(C)nc1N)N(C=O)Cc1cnc(C)nc1N	8.81µM*	CHIKV nsP2 cell=-3.1%;CHIKV NSP2 FL=13µM*;Furin counter=-7.7%;NS23 peptide cs=5.8µM*;Papain counter=-8.9%;nsP2pro confirm=7.98µM*;HCV NS3 4A cs=5.8µM*
COc1coc(C(=O)NCCC2CN(c3cnn(C)c(=O)c3)CCO2)cc1=O (stereo unspecified)	2.6%
O=C(OC1C[C@@H]2CC3C[C@@H](C1)N2CC3=O)c1c[nH]c2ccccc12 (stereo partly specified)	-9.9%
O=C(NCC(=O)N1CCCC1)Nc1ccc2ccccc2c1	?	CHIKV nsP2 cell=-3.3%;CHIKV NSP2 FL=?;Furin counter=-5.2%;NS23 peptide cs=-25.4%;Papain counter=-1.2%;nsP2pro confirm=-14.5%;HCV NS3 4A cs=i
Cn1cc(C2=C(c3cn(CCCN)c4ccccc34)C(=O)NC2=O)c2ccccc21	9.2%
O=C(NC1CCCCC1)OC[C@H]1C[C@@H]2CCN1C[C@@H]2c1cc(C2CCCC2)nc(-c2ccncc2)n1	7.94µM*	CHIKV nsP2 cell=-49.6%;CHIKV NSP2 FL=?;Furin counter=?;NS23 peptide cs=?;Papain counter=-5.5%;nsP2pro confirm=8.96µM*;HCV NS3 4A cs=14.6µM*
CCc1ccc(-c2cc3n(n2)CCCN(C(=O)CCc2cc(Cl)no2)C3)cc1	10.2%
C/C=C(\C)C(=O)O[C@H]1CC2C(=C1C)[C@H]1OC(=O)[C@](C)(O)[C@]1(O)[C@H](OC(=O)CCC)C[C@@]2(C)OC(C)=O (stereo partly specified)	-2.1%[10 µM]
Cc1ccc(-c2cc3n(n2)CCCN(C(=O)CCN2C(=O)NC(C)(C)C2=O)C3)cc1C	i
Cc1cccc(Nc2ccccc2C(=O)O)c1C	1.1%

Screening results from PubChem BioAssay.
